The values below come from PubChem BioAssay (NCI).

Structures are written as SMILES. The panel holds about 83,000 compounds, 20% with a hit somewhere; the sample as a whole holds those more often.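 Treatment: one concentration, 48 hours, 96-well format. Scoring: percent growth, with anything below 10 considered active.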 Unmarked numbers belong to inactive results. The source made the active and inactive calls.

Some test systems named below: SK-MEL-2 melanoma; EKVX NSCLC; SN12C renal; UO-31 renal; TK-10 renal; ACHN renal; CAKI-1 renal; A498 renal; CCRF-CEM leukemia; MOLT-4 leukemia; RPMI-8226 leukemia; OVCAR-8 ovarian; OVCAR-5 ovarian; OVCAR-4 ovarian; SK-OV-3 ovarian; IGROV1 ovarian; OVCAR-3 ovarian; HS 578T breast; NCI/ADR-RES ovarian.
Experiment in all cases: NCI-60 one-dose screen, 48 h (100 = growth as untreated, 0 = no growth, -100 = all killed)
What all share (conditions): 10 µM unless noted

As to `Cc1c(C(=O)N[C@@H](Cc2ccccc2)C(=O)C(=O)NCCc2ccccc2)[nH]c2ccccc2c1=O`, the growth in the assay with SK-MEL-2 melanoma is 111%; with EKVX NSCLC, 97.1%; in the assay on SN12C renal it was 83.4%; in the assay on UO-31 renal, 103%; with TK-10 renal, 118%; in the assay on ACHN renal, 101%. For the same molecule, the growth in the assay with CAKI-1 renal was 95.9%; in the assay with A498 renal, 86.5%; in the assay on CCRF-CEM leukemia, 104%; with MOLT-4 leukemia, 86.8%; with RPMI-8226 leukemia it was 89.8%; in the assay with OVCAR-8 ovarian, 98.6%. For the same molecule, the growth in the assay with OVCAR-5 ovarian was 102%; in the assay with OVCAR-4 ovarian it was 94%; in the assay with SK-OV-3 ovarian, 107%; in the assay on IGROV1 ovarian, 95.3%; in the assay on OVCAR-3 ovarian it was 105%; in the assay on HS 578T breast it was 105%. Besides, in the assay with NCI/ADR-RES ovarian, the growth is 100%.

With `Clc1ccc(-c2c3ccc(=[N+]4CCCCC4)cc-3oc3cc(N4CCCCC4)ccc23)cc1`, the growth in the assay on SK-MEL-2 melanoma was -77.4% (active); with EKVX NSCLC, -66.7% (active); in the assay on SN12C renal it was -79.1% (active); in the assay on UO-31 renal, -83.9% (active); with TK-10 renal, -94.8% (active); in the assay on ACHN renal, -94.4% (active). Also, the growth in the assay on CAKI-1 renal is -75.2% (active); in the assay on A498 renal it was -97.5% (active); in the assay on CCRF-CEM leukemia, 0.54% (active); in the assay with MOLT-4 leukemia, -32.1% (active); in the assay on RPMI-8226 leukemia, -41.9% (active); in the assay on OVCAR-8 ovarian, -50.6% (active). Also, the growth with OVCAR-5 ovarian is -90.3% (active); with OVCAR-4 ovarian it was -82.5% (active); with SK-OV-3 ovarian it was -95.8% (active); in the assay with IGROV1 ovarian, -77% (active); with OVCAR-3 ovarian, -98.3% (active); in the assay with HS 578T breast, -26.1% (active). The growth with NCI/ADR-RES ovarian was -65.7% (active).

As for `c1coc(-c2c3ccc(=[N+]4CCCCC4)cc-3oc3cc(N4CCCCC4)ccc23)c1`, the growth in the assay on SK-MEL-2 melanoma is -80.4% (active); with EKVX NSCLC it was -66.5% (active); with SN12C renal, -75.4% (active); in the assay with UO-31 renal it was -84.6% (active); in the assay with TK-10 renal, -93.3% (active); in the assay with ACHN renal it was -95.9% (active). Further, the growth in the assay on CAKI-1 renal was -82.9% (active); with A498 renal it was -66.3% (active); in the assay with CCRF-CEM leukemia, -50.1% (active); in the assay on MOLT-4 leukemia, -43% (active); with RPMI-8226 leukemia, -42.7% (active); in the assay on OVCAR-8 ovarian, -61% (active). Moreover, the growth is -91.8% (active) in the assay on OVCAR-5 ovarian; -41.9% (active) in the assay with OVCAR-4 ovarian; -95.2% (active) with SK-OV-3 ovarian; -67.5% (active) with IGROV1 ovarian; -99.2% (active) in the assay with OVCAR-3 ovarian; -35.6% (active) in the assay on HS 578T breast. Further, the growth in the assay with NCI/ADR-RES ovarian is -60.2% (active).

Take `Cc1nc2ccccc2c(/C=C/c2ccc(Cl)cc2)c1C(=O)/C=C/c1ccc(F)cc1`: the growth was 3.88% (active) with SK-MEL-2 melanoma; 29.9% in the assay with EKVX NSCLC; -10.2% (active) in the assay on SN12C renal; -79.4% (active) with UO-31 renal; 43.3% in the assay with TK-10 renal; 3.87% (active) in the assay with ACHN renal. Moreover, the growth in the assay on CAKI-1 renal was -10.1% (active); in the assay with A498 renal, -4.11% (active); in the assay with CCRF-CEM leukemia, 6.9% (active); in the assay on MOLT-4 leukemia, 4% (active); in the assay with RPMI-8226 leukemia, -25.1% (active); in the assay on OVCAR-8 ovarian, 12.8%. Also, the growth in the assay with OVCAR-5 ovarian was -19.7% (active); with OVCAR-4 ovarian it was 25.8%; in the assay on SK-OV-3 ovarian, 61.9%; with IGROV1 ovarian, -5.53% (active); in the assay with OVCAR-3 ovarian, -19.2% (active); in the assay with HS 578T breast, 8.46% (active). The growth in the assay on NCI/ADR-RES ovarian was -0.868% (active).

Regarding `COc1cccc(-c2nc3sccn3c2-c2ccnc(NCCNS(=O)(=O)c3cccc(F)c3)c2)c1`, the growth with SK-MEL-2 melanoma is 40.8%; with EKVX NSCLC, 38.5%; with SN12C renal it was 27.6%; with UO-31 renal it was 6.44% (active); with TK-10 renal, 51.4%; in the assay with ACHN renal, 20.5%. Also, the growth with CAKI-1 renal is 21.3%; in the assay with A498 renal, 36.6%; in the assay with CCRF-CEM leukemia, 16.5%; in the assay on MOLT-4 leukemia it was 20.2%; with RPMI-8226 leukemia, -25.3% (active); in the assay with OVCAR-8 ovarian it was 12.7%. Also, the growth in the assay on OVCAR-5 ovarian was 71.4%; with OVCAR-4 ovarian, 21.5%; in the assay on SK-OV-3 ovarian, 45.9%; in the assay with IGROV1 ovarian it was 31.6%; with OVCAR-3 ovarian, 36.7%; in the assay with HS 578T breast, 27.9%. Further, the growth in the assay with NCI/ADR-RES ovarian was 12.6%.

As for `Cc1ccc(/C=C/c2c(C(=O)/C=C/c3ccc(Cl)cc3)c(C)nc3ccccc23)cc1`, the growth in the assay on SK-MEL-2 melanoma was 8.94% (active); in the assay on EKVX NSCLC it was 17.6%; in the assay with SN12C renal it was -49.2% (active); with UO-31 renal, -74.7% (active); in the assay with TK-10 renal, 26.5%; with ACHN renal, -64.6% (active). Also, the growth is -4.17% (active) in the assay with CAKI-1 renal; -16.1% (active) with A498 renal; 4.53% (active) in the assay with CCRF-CEM leukemia; 0.928% (active) in the assay on MOLT-4 leukemia; -31.7% (active) in the assay with RPMI-8226 leukemia; 13% in the assay with OVCAR-8 ovarian. For the same molecule, the growth was -33.4% (active) in the assay on OVCAR-5 ovarian; 6.64% (active) in the assay on OVCAR-4 ovarian; 55.1% with SK-OV-3 ovarian; 1.39% (active) in the assay on IGROV1 ovarian; -46.2% (active) with OVCAR-3 ovarian; -5.28% (active) with HS 578T breast. In the assay with NCI/ADR-RES ovarian, the growth is -21.6% (active).

In the case of `Nc1n[nH]c(-c2cc(Cl)ccc2O)c1-c1ccccc1`, the growth with SK-MEL-2 melanoma was 75.9%; with EKVX NSCLC, 72.6%; with SN12C renal, 86.5%; in the assay on UO-31 renal, 61.9%; in the assay with TK-10 renal, 106%; with ACHN renal it was 61.3%. Moreover, the growth was 79.7% in the assay on CAKI-1 renal; 101% with A498 renal; 85.2% in the assay on CCRF-CEM leukemia; 72.7% in the assay with MOLT-4 leukemia; 91.1% in the assay on RPMI-8226 leukemia; 91% in the assay with OVCAR-8 ovarian. For the same molecule, the growth with OVCAR-5 ovarian is 67.4%; in the assay with OVCAR-4 ovarian, 86.3%; in the assay on SK-OV-3 ovarian, 96.7%; in the assay on IGROV1 ovarian it was 96%; in the assay with OVCAR-3 ovarian, 107%; in the assay on HS 578T breast, 85.3%. The growth with NCI/ADR-RES ovarian was 79.3%.

On to `Cc1nn(-c2ccccc2)c(Oc2ccc(Cl)cc2)c1/C=N\N=c1/sc2ccccc2n1C`, for which the growth in the assay on SK-MEL-2 melanoma is 78.1%; in the assay with EKVX NSCLC it was 85.5%; in the assay on SN12C renal it was 88.4%; in the assay on UO-31 renal it was 62.1%; with TK-10 renal it was 117%; with ACHN renal, 93.9%. Also, the growth is 81.3% with CAKI-1 renal; 92.2% in the assay with A498 renal; 86.8% in the assay with CCRF-CEM leukemia; 74.1% in the assay with MOLT-4 leukemia; 77.4% in the assay on RPMI-8226 leukemia; 89.1% in the assay with OVCAR-8 ovarian. For the same molecule, the growth in the assay on OVCAR-5 ovarian is 106%; with OVCAR-4 ovarian, 106%; in the assay with SK-OV-3 ovarian, 74.2%; in the assay with IGROV1 ovarian, 84.7%; in the assay with OVCAR-3 ovarian, 101%; in the assay with HS 578T breast, 78.8%. Also, in the assay on NCI/ADR-RES ovarian, the growth is 98.1%.

With `Cc1nn(-c2ccccc2)c(Cl)c1/C=C(/NC(=O)c1ccccc1)c1nc2ccccc2[nH]1`, the growth with SK-MEL-2 melanoma was 111%; with EKVX NSCLC, 94.4%; in the assay with SN12C renal it was 91.2%; with UO-31 renal it was 80.2%; in the assay on TK-10 renal, 106%; in the assay on ACHN renal, 92.4%. Besides, the growth in the assay with CAKI-1 renal is 84.1%; in the assay with A498 renal it was 88.2%; in the assay with CCRF-CEM leukemia it was 86.5%; in the assay with MOLT-4 leukemia, 79.9%; in the assay with RPMI-8226 leukemia, 91.6%; with OVCAR-8 ovarian, 102%. For the same molecule, the growth was 101% in the assay on OVCAR-5 ovarian; 106% in the assay on OVCAR-4 ovarian; 95.4% in the assay with SK-OV-3 ovarian; 96.8% in the assay on IGROV1 ovarian; 120% in the assay with OVCAR-3 ovarian; 115% with HS 578T breast. Moreover, in the assay on NCI/ADR-RES ovarian, the growth is 101%.

`CCOC(=O)c1c(/C=C/C(=O)O)nc2ccccc2c1/C=C/c1ccccc1`: the growth with SK-MEL-2 melanoma is 47.4%; with EKVX NSCLC it was 61.6%; in the assay with SN12C renal, 27.1%; in the assay with UO-31 renal, 42.5%; with TK-10 renal, 65.5%; with ACHN renal it was 43.2%. Besides, the growth was 62.3% with CAKI-1 renal; 8.83% (active) in the assay on A498 renal; 17.1% in the assay on CCRF-CEM leukemia; 25.5% in the assay on MOLT-4 leukemia; 10.9% in the assay on RPMI-8226 leukemia; 31.2% in the assay on OVCAR-8 ovarian. In addition, the growth in the assay on OVCAR-5 ovarian was 57.4%; in the assay on OVCAR-4 ovarian, 60.5%; with SK-OV-3 ovarian, 93.6%; in the assay on IGROV1 ovarian it was 52.1%; in the assay on OVCAR-3 ovarian, 13.3%; with HS 578T breast it was 18.7%. In the assay with NCI/ADR-RES ovarian, the growth is 32.7%.

For the molecule `O=C1Nc2ccccc2/C1=C/c1cn(C(=O)c2c(Cl)cccc2Cl)c2ccccc12`, the growth in the assay with SK-MEL-2 melanoma was 39.9%; in the assay on EKVX NSCLC it was 81.5%; in the assay with SN12C renal, 56.1%; in the assay on UO-31 renal it was 50.7%; in the assay with TK-10 renal, 90.7%; in the assay with ACHN renal it was 43.6%. The growth with CAKI-1 renal is 18.7%; with A498 renal, 52.5%; in the assay with CCRF-CEM leukemia, 70.5%; in the assay with MOLT-4 leukemia, 43.9%; with RPMI-8226 leukemia, 51.8%; with OVCAR-8 ovarian, 52.3%. Further, the growth is 85% in the assay with OVCAR-5 ovarian; 50.4% with OVCAR-4 ovarian; 71.8% with SK-OV-3 ovarian; 25.8% with IGROV1 ovarian; 43% in the assay on OVCAR-3 ovarian; 64.7% in the assay on HS 578T breast. Besides, the growth with NCI/ADR-RES ovarian was 57.7%.
